Screening data: PubChem, The Scripps Research Institute Molecular Screening Center
TEAD-YAP inh: TEAD-YAP interaction inhibition | hit rate 1.4% among 640,000 | inhibition, % at 9.12 µM | HEK-TIYL cells, TEAD-Gal4/YAP UAS-luciferase luminescence; in the data active means inhibition above about 32%;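 further: 0% = median of test compound wells and 100% = reference inhibitor wells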
MITF primary: blocks human microphthalmia-associated transcription factor; O75030; AlphaScreen MITF homodimerization, bead proximity signal; inhibition, % at 2.6 µM; hit rate 0.91% among 650,000; AID 1259374; in the data active means inhibition above about 50%;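 further: 0% = vehicle wells with protein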
Target sequence (O75030 whole entry, looked up): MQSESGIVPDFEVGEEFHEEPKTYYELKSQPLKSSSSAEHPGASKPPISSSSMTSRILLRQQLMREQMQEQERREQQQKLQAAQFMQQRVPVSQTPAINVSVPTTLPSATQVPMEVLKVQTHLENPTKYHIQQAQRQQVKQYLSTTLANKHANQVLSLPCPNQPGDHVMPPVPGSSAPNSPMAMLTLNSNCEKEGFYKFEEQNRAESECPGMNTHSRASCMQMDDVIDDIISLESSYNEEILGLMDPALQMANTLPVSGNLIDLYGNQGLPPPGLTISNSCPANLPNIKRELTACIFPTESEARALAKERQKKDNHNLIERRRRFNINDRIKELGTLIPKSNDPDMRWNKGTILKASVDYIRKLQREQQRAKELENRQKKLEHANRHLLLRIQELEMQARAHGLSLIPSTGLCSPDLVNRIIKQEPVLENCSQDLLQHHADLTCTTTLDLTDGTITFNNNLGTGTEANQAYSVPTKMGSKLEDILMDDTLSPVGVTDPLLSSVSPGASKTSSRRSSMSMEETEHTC
GPR151 ag: activators of human GPR151. Q8TDV0. PathHunter beta-arrestin GPR151 cells, luminescence. activation, % at 11.2 µM. hit rate 1% among 650,000; in the data active means activation above about 4.9%;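 further: 0% = median of compound wells and 100% = cells with positive control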
FBW7 act: activators of human E3 ligase FBW7; Q969H0; normalized activity (activation), % at 26.1 µM; hit rate 0.13% among 650,000; AlphaScreen FBW7–phospho-cyclin E peptide binding, activator screen; in the data active means normalized activity above about 1.9%;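 further: purified mutant Fbw7 with reduced substrate affinity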
The depositor's hits bear a star. Only some compounds are listed: those with a hit (about 3.5% of all), similar ones and a draw of the others.

SMILES	TEAD-YAP inh	MITF primary	GPR151 ag	FBW7 act
O=C(NCCCO)c1ccc(OC2CCN(CCc3ccccc3)CC2)cc1	5.2	-1.9	-0.1	0.0
O=C(O)C1CC1C(=O)Nc1cc(F)cc(F)c1 (stereo unspecified)	-3.2	-1.7	1.9	-0.1
COc1cccc(C2C(C(=O)OC3CCCC3)=C(C)NC3=C2C(=O)CC(c2ccccc2)C3)c1OC (stereo unspecified)	3.7	-18.8	-1.4	-0.1
COc1ccc(C2CC(=O)C3=C(C2)NC(C)=C(C(=O)OC2CCCC2)C3c2ccc(F)cc2)cc1OC (stereo unspecified)	37.3*	0.9	-0.3	0.4
CCc1cc(-c2oncc2-c2ccc(Br)cc2)c(O)cc1OC	54.5*	-3.1	0.2	-0.1
CCN(CC)S(=O)(=O)c1cccc(C(=O)N/N=C/c2cccc(O)c2O)c1	5.1	70.7*	0.7	-1.2
CCOC(=O)N1CCc2c(sc(N)c2C(=O)Nc2ccccc2OCC)C1	32.1*	-7.4	-1.7	0.0
COc1ccc(N(CC(=O)Nc2cccc(SC)c2)S(C)(=O)=O)cc1OC	1.2	-9.8	-1.3	0.1
O=C(/C=C\Nc1ccccn1)c1ccccc1	41.3*	14.1	-5.8	0.0
CCOC(=O)c1c(NC(=O)Cc2cccc3ccccc23)sc(C)c1C	0.7	10.9	-1.1	-0.1
Cc1ccc(S(=O)(=O)N2CCOCC2)c(C)c1N1CCCC1=O	4.9	6.7	-0.7	0.0
COC(=O)CN(c1cc(C)ccc1OC)S(C)(=O)=O	3.2	8.2	-1.0	0.5
O=C(N/N=C/c1ccc(O)c(O)c1)c1cccc(N/N=C/c2ccc(O)c(O)c2)c1	-27.2	104.7*	-2.2	-0.3
CCOc1ccc(-c2cc(C(=O)N/N=C(\C)c3ccc(OC)cc3)[nH]n2)cc1	44.3*	6.9	0.4	0.0
CCc1ccc(C(=O)Nc2ccc(Br)cn2)cc1	38.1*	10.7	-3.9	0.2
CC(C)c1ccc(-c2csc(NC(=O)c3ccnn3C)n2)cc1	57.2*	-22.0	2.5	0.0
CCOc1ccc(NC(=O)c2cccc3ccccc23)c([N+](=O)[O-])c1	42.7*	25.2	-1.6	-0.3
CCOC(=O)C(C#N)C1(O)C(=O)c2ccccc2C1=O (stereo unspecified)	8.9	56.8*	-0.9	1.1
COc1ccc(Cl)cc1C(=O)Nc1ccc(Nc2cc(-n3cccn3)ncn2)cc1	0.3	-4.7	1.3	0.1
Nc1c(C(=O)Nc2ccc(Oc3ccccc3)cc2)sc2nc3c(cc12)C(=O)CCC3	36.8*	25.2	-0.4	0.3
CC1(c2ccc(OC(F)F)cc2)NC(=O)N(N)C1=O (stereo unspecified)	7.7	3.2	1.0	0.1
CCOc1cc(N2CCOCC2)c(OCC)cc1NC(=O)c1cccc([N+](=O)[O-])c1C	3.7	-0.5	3.0	0.0
CN1C(=O)S/C(=C\C=C\c2ccco2)C1=O	-19.8	43.9	1.0	0.4
O=C(c1nc2ccccc2s1)C1CCN(C(=O)Cn2cnc3ccccc3c2=O)CC1	-1.6	5.0	0.0	0.0
CN(C)C1=C/C(=N/S(=O)(=O)c2ccccc2)c2ccccc2C1=O	90.3*	58.5*	1.7	-0.3
SMILES	TEAD-YAP inh	MITF primary	GPR151 ag	FBW7 act
Cc1ccc(NC(=O)c2ccc([N+](=O)[O-])cc2Cl)c(C)c1	-31.4	2.7	-0.5	-0.1
COc1ccc(-c2c(C)nn3c(NCCCN(C)C)cc(C)nc23)cc1	1.1	20.2	0.5	3.4*
C=CCOC(=O)C1=C(C)NC(=S)NC1c1ccc(C(=O)OC)cc1 (stereo unspecified)	36.2*	1.2	-1.1	0.0
CN1CCN(/N=C/c2ccc(O)c(O)c2)CC1	8.4	79.3*	2.1	-0.1
CCCCNC(=O)CSc1nc2c(sc(=S)n2-c2ccc(OCC)cc2)c(=O)[nH]1	-4.5	-13.4	0.5	0.1
C=CCOc1cccc(/C=C2\C(=O)N(CCc3ccc(OC)c(OC)c3)C(C)=C2C(=O)OC)c1	-12.7	60.7*	0.1	-0.1
O=C(O)c1cccc2c1NC(c1ccccc1[N+](=O)[O-])C1CC=CC21 (stereo unspecified)	-0.5	66.5*	0.0	-0.3
CC1CCCCC1NC(=O)CN(C)S(=O)(=O)c1ccc2nc(-c3ccccc3)[nH]c2c1 (stereo unspecified)	26.0	53.9*	1.4	0.4
CCOC(=O)c1[nH]c(C)c(C(=O)NCCCN(C)C)c1C	-4.5	-2.3	1.6	0.2
O=C(NC1CCCCC1)N1CCC(c2nc3c(nnn3Cc3ccccc3)c(=O)[nH]2)CC1	44.3*	10.2	2.0	0.0
CCCNc1nc(N2CCOCC2)nc2c1ncn2-c1ccsc1	49.5*	20.0	-1.2	-0.5
COc1ccccc1C(C)N(C)Cc1nc(-c2ccccn2)no1 (stereo unspecified)	-16.5	4.4	-1.5	0.0
